Screens deposited in PubChem by University of Kansas High Throughput Screening Laboratory.
Sampled rows, rich in hits. Any-hit rate of the full collection: about 3.5%.
Pf apPOL block = Pf-apPOL DNA polymerase inhibition; Recombinant Pf-apPOL, molecular beacon fluorescence, 1.5 h; inhibition, % at 10 µM; 0.25% of 210,000 active; AID 1794808
mHTT-CaM PPI inh = inhibitors of human mutant huntingtin-calmodulin interaction | P42858 | AlphaScreen His-mHTT/GST-CaM binding, luminescence | inhibition, % at 15 µM | 3.6% of 190,000 active | AID 1671202
Large screens that a line does not name were inactive; ! = repeats disagree. Rule as the data show it: active = inhibition above about 50%; inactive = the rest.

COc1ccc(NC(=O)N2CCn3cccc3C2Cc2ccccc2)cc1OC (stereo unspecified)	mHTT-CaM PPI inh 59
COC(=O)C(NC(=O)N1CCc2c(nc3cc(-c4ccccc4)[nH]n3c2=O)C1)C(C)C (stereo unspecified)	none
CSc1cccc(NC(=O)CN2CCC3(CC2)N=C(c2cccc(C)c2)C(=O)N3)c1	mHTT-CaM PPI inh 70
CCOC(=O)c1cnc2nc(C)ccc2c1Nc1ccc(F)c(Cl)c1	mHTT-CaM PPI inh 68
CSc1nnc(Sc2ncc([N+](=O)[O-])s2)s1	none (no result: mHTT-CaM PPI inh)
C=CCCCC(=O)Nc1ccccc1Br	Pf apPOL block 67
Cn1c(=O)c2[nH]c(-c3cc(Br)ccc3F)nc2n(C)c1=O	none
CC1(C(=O)NCc2cccc(F)c2)CCCN(C(=O)c2ccc(Br)cc2)C1 (stereo unspecified)	none
Oc1ccc(Nc2nc(-c3ccccc3)cs2)cc1	mHTT-CaM PPI inh 79
COc1ccc2nc(SC(=O)c3ccccc3)nc(C)c2c1	mHTT-CaM PPI inh 100.0
Cc1noc(C)c1CCNC(=O)C1CCN(c2ncnc3c2nc2n3CCCCC2)CC1	none
CCOc1ccc(-c2nc3n(n2)C(c2ccc(OC)cc2)C2=C(CCCC2=O)N3)cc1 (stereo unspecified)	none
CC(C)(C)OC(=O)C(C#N)=CC1CCCCC1	none (no result: mHTT-CaM PPI inh)
CCCNC1=C(N(C(C)=O)c2cccc(F)c2)C(=O)c2ccccc2C1=O	none
Cc1cc(C)c(C2=NC(c3ccccc3)(c3ccccc3)c3ccccc3N2)c(=O)[nH]1	none
COc1ccc(S(=O)(=O)NCc2ccc(S(N)(=O)=O)cc2)cc1	none
Cc1cc(C(=O)N2CCCC2c2ccccc2F)on1 (stereo unspecified)	none
Cc1oncc1CN1CCN(C(=O)c2ccc3[nH]ccc3c2)CC1	none
O=c1c2ccccc2c(-c2ccccc2)nn1-c1cc(N2CCN(CCO)CC2)ccc1[N+](=O)[O-]	none
NNC(=O)c1c(NC(=O)c2ccccc2)sc2c1CCC2	mHTT-CaM PPI inh 64.3
COc1ccccc1CNc1nc(-c2ccccc2F)nc2ccccc12	none
COc1cc(CNc2ccc3[nH]ncc3c2)c([N+](=O)[O-])cc1OC	mHTT-CaM PPI inh 58
CN(C)c1ccc(C(NC(=O)Cc2ccccc2)c2ccc3cccnc3c2O)cc1 (stereo unspecified)	none
O=C1CSC(=O)N1CCS(=O)(=O)c1ccc(Cl)cc1	none (no result: mHTT-CaM PPI inh)
CSc1nc(C)cc(Oc2ccc(OCc3ccccc3)nn2)n1	none
CCC(CC)C(=O)N1CCCC(COc2ccc(C(=O)N3CCCC3)cc2)C1 (stereo unspecified)	none
CCOc1ccccc1NC(=O)N1CC(CC)Oc2ccccc21 (stereo unspecified)	none
CN(Cc1ccc(-n2cccn2)cc1)C(=O)c1cnn2c1NC(c1ccco1)CC2C(F)(F)F (stereo unspecified)	none
CC(C)(C)N=C1Nc2ccccc2CNC12CCN(C(=O)Cc1ccsc1)C2 (stereo unspecified)	mHTT-CaM PPI inh 61.8
COc1ccc(C(=O)Nc2nc3n(n2)C(c2ccccc2)C=C(c2ccc(Cl)cc2)N3)cc1 (stereo unspecified)	mHTT-CaM PPI inh 62
COc1ccc(C2CCCN2C(=O)Nc2cc(C)ccc2C)cc1 (stereo unspecified)	none
O=C(Nc1ccncc1)c1c(O)c2cccc3c2n(c1=O)CC3	none
c1csc(C2Nc3ccccc3-c3nc4ccccc4n32)c1 (stereo unspecified)	none
CC(C)(C)c1ccc(-c2nc(-c3ccc(Br)o3)no2)cc1	none (no result: Pf apPOL block)
Cc1cccc(Nc2nccc(C3CCCN(C(=O)c4ccco4)C3)n2)c1 (stereo unspecified)	mHTT-CaM PPI inh 76.7
CC(=O)Nc1cccc(-c2csc(Nc3ccc(C(=O)O)cc3)n2)c1	none
COc1ccc(C(=O)NC(c2ccccc2)c2ccccc2)cc1OC	none
Cc1cc(Cl)cc2c3c([nH]c12)CCC(NC(=O)C1CCCC1)C3 (stereo unspecified)	none
Cc1nnc2cc(N3CCN(Cc4ccc(C(F)(F)F)cc4)CC3)cnn12	mHTT-CaM PPI inh 67.0
O=C(c1c[nH]c2ccccc12)N1CCC2(CC1)NC(=O)N(Cc1ccccc1)C2=O	mHTT-CaM PPI inh 62
Cc1cc(C)c2c(c1)[nH]c1nnc(SCC(=O)N3CCN(c4ccccc4)CC3)nc12	mHTT-CaM PPI inh 74
CC(C)c1noc(-c2cccnc2N2CCCN(Cc3ccccc3Cl)CC2)n1	mHTT-CaM PPI inh 60.9
CCCCN(CC)S(=O)(=O)c1ccc(C(=O)Nc2nnc(CC)o2)cc1	none
O=c1cc2oc3cc(O)c(O)cc3c(-c3ccccc3)c-2cc1O	mHTT-CaM PPI inh 69.0
Oc1cccc(Nc2nc(-c3ccccn3)cs2)c1	mHTT-CaM PPI inh 99
Cc1ccc(CNC(=O)C2CCN(c3ccc(N4CCCCC4)nn3)CC2)cc1	none
Cn1c(COc2ccccc2)nn(C2c3ccccc3Oc3ccccc32)c1=S	mHTT-CaM PPI inh 54 (no result: Pf apPOL block)
COc1cc(OC)c2c(C)cc(=O)oc2c1C(CCN1CCCC(C)C1)c1ccc(N(C)C)cc1 (stereo unspecified)	mHTT-CaM PPI inh 79
CCn1ccc2c(cc(C(=O)Nc3ccccc3Br)n2C)c1=O	none
Cc1ccc(S(=O)(=O)N2CCC(=O)N([C@H](COCc3cccc(C(F)(F)F)c3)Cc3ccccc3)CC2)cc1	none
Cc1nc2nc(N)nn2c2c1C(=O)CC(C)(C)C2	none (no result: Pf apPOL block)
Cc1nc(C(=O)NCc2ccccc2)c(C)n1C1CCN(S(C)(=O)=O)CC1	none
COc1ccc(NC(=O)C2CC(c3cc(OC)c(OC)c(OC)c3)=NO2)cc1OC (stereo unspecified)	none
CC[C@@H]1C(c2cccc(C)c2)=NN(c2ccccc2)[C@H]1C(=O)N1CCOC1=O	none
Clc1ccc(Nc2nc(NCCCn3ccnc3)nc3nc[nH]c23)cc1	mHTT-CaM PPI inh 99
COc1ccc(C(=O)Nc2c3c(nn2C(C)(C)C)CSC3)cc1	none
CCOc1ccc(S(=O)(=O)N2CCSC2c2ccc(OC)c(OC)c2)cc1 (stereo unspecified)	none
CN(C)c1ncncc1N1CCC(C(=O)N2CCN(c3ccccc3F)CC2)CC1	none
CCn1cnnc1C1CCCCN1C(=O)CCc1c[nH]c2ccccc12 (stereo unspecified)	mHTT-CaM PPI inh 56
CSc1nnc2c(n1)OC(c1ccc(C(=O)O)cc1)Nc1ccc(Br)cc1-2 (stereo unspecified)	none
N=S(Cc1ccc(Br)cc1)Nc1ccccc1 (stereo unspecified)	none (no result: mHTT-CaM PPI inh)
O=C(Nc1ccc(F)c(F)c1)c1ccc(F)c(S(=O)(=O)NCc2ccco2)c1	none
COc1ccc(-c2cc(C(F)(F)F)n3nc(C(=O)O)c(Br)c3n2)cc1	mHTT-CaM PPI inh 65.0
CC(C)CC(=O)NCC#CCOc1ccc2c(c1)OCO2	none
Cc1ccnc(N2CCCC(C(=O)NCCCN3CCCc4ccccc43)C2)n1 (stereo unspecified)	mHTT-CaM PPI inh 52
Cc1ccc(-c2csc(N)n2)c(C)c1	none
Cc1ccccc1Cc1c(C)nc2c(C(=O)NCc3ccc(Cl)cc3)cnn2c1C	none
COc1ccc(S(=O)(=O)N2CCCC(C)(C(=O)NCc3ccccc3C)C2)cc1 (stereo unspecified)	none
